# High-throughput results: PubChem, National Center for Advancing Translational Sciences (NCATS)
# In the library only some 7.4% were active in any assay of this set; here they are far more common.
# NIH3T3 tox: NIH 3T3 cell cytotoxicity | NIH 3T3 viability, CellTiter-Glo ATP luminescence, 48-72 h | Potency, µM (top dose mostly 96.7 µM), usual class: inhibitors | 94,000 compounds, 4.3% hits | AID 1345082; further: nearly all actives have a fitted effect of over 55% in size
#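 Cells were seeded at 400 per well, treated with pin-transferred compound, and kept 48 or 72 hr at 37 °C before CellTiter-Glo addition and luminescence imaging of cellular ATP.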
# HEK293 viab: counter-screen for SNCA expression inhibitors: cell viability. HEK-293-SNCA-luc viability, GF-AFC fluorescence, 24 h. Potency, µM (series often up to 57.1 µM), hits mostly cytotoxic. 150,000 compounds, 0.12% hits. AID 1671193; further: nearly all actives have a fitted effect of over 30% in size
#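 Cytotoxicity counterscreen: after 24 h compound treatment of genome-edited SNCA-luciferase HEK-293 cells, live-cell protease substrate GF-AFC read by fluorescence after 30 min; activity scaled between DMSO (0%) and medium-only (-100%), curves Hill-fitted.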
# Luciferase inh: blocks purified firefly luciferase enzyme activity. P08659. purified P. pyralis luciferase, luminescence, biochemical. Potency, µM (series often up to 115 µM), usual class: inhibitors. 76,000 compounds, 2.5% hits. AID 1347043; further: nearly all actives have a fitted effect of over 65% in size
# Target sequence (P08659 whole entry, looked up): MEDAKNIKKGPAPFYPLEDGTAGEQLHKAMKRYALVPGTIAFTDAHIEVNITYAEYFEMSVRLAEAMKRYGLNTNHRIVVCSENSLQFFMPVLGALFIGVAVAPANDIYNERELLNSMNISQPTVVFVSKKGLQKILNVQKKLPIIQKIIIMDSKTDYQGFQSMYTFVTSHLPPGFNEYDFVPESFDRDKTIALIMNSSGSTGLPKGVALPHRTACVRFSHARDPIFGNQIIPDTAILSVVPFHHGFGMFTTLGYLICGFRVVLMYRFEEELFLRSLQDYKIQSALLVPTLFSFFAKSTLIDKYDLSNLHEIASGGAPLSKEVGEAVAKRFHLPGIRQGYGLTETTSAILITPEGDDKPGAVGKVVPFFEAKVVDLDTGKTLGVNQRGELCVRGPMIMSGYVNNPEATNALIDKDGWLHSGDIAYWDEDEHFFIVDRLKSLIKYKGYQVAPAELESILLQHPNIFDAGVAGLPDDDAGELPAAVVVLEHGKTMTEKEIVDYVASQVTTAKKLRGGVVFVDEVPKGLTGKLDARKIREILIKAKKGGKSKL
#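 Inhibitors were tested against purified firefly luciferase in a biochemical, low-substrate format (both substrates at 10uM) and luminescence measured with a CCD imager.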
# NPR1 antag: antagonists of human natriuretic peptide receptor Npr1; P16066; HEK293 hNpr1 GloSensor cGMP, ANP-stimulated luminescence; Potency, µM (doses to about 46.3 µM), most hits filed as inhibitors; 76,000 compounds, 1.6% hits; AID 1347048; calls by dose curve; further: nearly all actives have a fitted effect of over 60% in size
#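 HEK293 cells stably expressing human Npr1 and cGMP GloSensor pGS-40F, loaded 2 h with 2% GloSensor reagent, given compound 30 min at room temperature. Luminescence read before and 20 min after 0.1 nM hNppA.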
# HEK293 tox: kills HEK 293 cells. HEK 293 viability, ATP luminescence (CellTiter-Glo), 48-72 h. Potency, µM (top dose mostly 115 µM), usual class: inhibitors. 94,000 compounds, 6.6% hits. AID 1345083; further: nearly all actives have a fitted effect of over 60% in size
#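 Cytotoxicity was scored by loss of ATP-coupled luminescence (CellTiter-Glo) in HEK 293 cells. Compound treatment ran 48 or 72 hr at 37 degree Celsius, 5% CO2, 95% humidity.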
# SNCA expr inh: inhibitors of alpha-synuclein (SNCA) gene expression; 140,000 compounds, 0.17% hits; Potency, µM (highest dose often 57.2 µM), actives largely listed as inhibitors; HEK-293 SNCA-luciferase knock-in, luminescence, 24 h; further: nearly all actives have a fitted effect of over 45% in size
# Numbers stand for hits; i = inactive; ? = inconclusive; nt = not tested or not shown; ! = not active in a repeat; [ ] = dose if it differs, or a comment. Unless noted, the call rests on the fitted dose curve; in most records, active means well fitted curve in the direction sought with a large enough effect; inconclusive means small, poorly fitted or top-dose-only effect, or another doubt; inactive means no such curve, though single readings can be large; an effect the other way counts as inactive or inconclusive.
SMILES,NIH3T3 tox,HEK293 viab,Luciferase inh,NPR1 antag,HEK293 tox,SNCA expr inh
O=C(Nc1ccc2nc(SCc3ccccc3)sc2c1)c1ccccc1F,nt,i,nt,nt,nt,i
CCC(=O)N1CCc2sc(C(=O)NC3CCN(Cc4ccccc4)CC3)cc2C1,i,i,i,i,?,i
O=C(Nc1ccc(F)cc1F)N1CC(c2nnc(-c3ccncc3)o2)C2(CCOCC2)C1 (stereo not given),i,i,i,i,i,i
Cc1nn(-c2ccccc2)c2c1C(C)N(C1CCN(C(=O)c3ccc(F)cc3)CC1)C2=O (stereo not given),35µM!,nt,nt,nt,?,nt
COc1cccc(CNC(=O)c2noc(-c3ccc(C)cc3)n2)c1,i,i,28.2µM,i,i,i
CC1=C[C@@H](CNS(=O)(=O)c2ccccc2)[C@H](C(C)C)C[C@H]1CC(=O)O,?,i,i,i,i,i
O=c1n(-c2ccc([N+](=O)[O-])cc2)nc2n1CCN(CC1CC1)C2,?,i,?,?,35.5µM,i
Cc1cc(OC(=O)c2cc(-c3ccc4c(c3)OCCO4)on2)ccc1Cl,nt,i,nt,nt,nt,i
O=C(c1ccc(Cl)cc1)N1CCN(c2nccc(Nc3ccccc3Cl)n2)CC1,?,i,nt,nt,22µM,?
N#Cc1ccc(C(=O)N2CCCC(n3cc(-c4nc(-c5ccccc5)no4)nn3)C2)cc1 (stereo not given),i,i,?,11.2µM,?,i
O=C(NCCCc1ccccc1)C1CCN(c2nccc(Nc3ccccc3F)n2)CC1,?,?,nt,nt,35.5µM,?
COc1ccc(Nc2ccnc(N3CCC(C(=O)NCc4cccs4)CC3)n2)cc1,?,i[12.5 µM],nt,nt,?,i
COc1ccc(CN2CC3(C2)NC(=O)c2ccccc2O3)cc1,?,i,i,i,?,i
CCCNc1cc(N2CCC(CCC(=O)NCc3ccccc3Cl)CC2)ncn1,i,i,?,i,?,2.8µM
COc1ccc(-c2cccc(COc3ccc4c(cnn4CC[S+](C)(=O)[O-])c3)c2)cc1,?,i,?,i,?,i
CCOc1ccccc1CNC(=O)c1cc2cn(C3CCCC3)cc2s1,?,i,i,i,?,i
O=C1c2c(nc(COc3cccc(Cl)c3)n2Cc2ccccc2)NCCN1CCOc1ccccc1,18µM,i,i,i,?,?
CCOC(=O)C[C@@H]1C[C@@H](C(C)C)[C@H](CNC(=O)c2ccc(C#N)cc2)C=C1C,?,?,i,i,?,?
COc1ccccc1-c1ccc(CN2CCC(NC(=O)C3CCCCC3)C2)cc1 (stereo not given),32µM!,nt,nt,nt,?,nt
Cc1ccccc1C(=O)NC1CCN(c2cc(-c3ccc(Cl)cc3)[nH]n2)C1 (stereo not given),39.8µM,i,i,i,?,i
Cc1noc(C)c1C(=O)N1Cc2ccccc2CC2(CCN(C)C2)C1 (stereo not given),79µM,i,nt,nt,79µM,i
Cc1cc(C)cc(NC(=O)Cn2ccn3nc4c(c3c2=O)CCCC4)c1,i,i,i,i,i,i
O=C(NCCc1ccncc1)C1CN(C(=O)c2ccccc2Cl)CC12CCOCC2 (stereo not given),i,i,i,i,i,i
Cc1ccc(NC(=O)Nc2ccc(C)n(CC(=O)NC3CCCCC3)c2=O)cc1,?,i,0.4µM,?,?,i
COc1ccc(C(=O)Nc2ccc3c(c2)CN(Cc2cccc(OC)c2OC)C(=O)CO3)cc1,?,i,i,i,?,i
CC1CCC(NC(=O)c2cc3n(n2)CC(c2ccc(Cl)cc2)OC3)CC1 (stereo not given),?,i,i,i,?,i
